# Screening data: PubChem, several laboratories
# Wee1 degr inh: inhibitors of human Wee1 degradation; 1.2% of 220,000 active; HeLa Luc-Wee1K328M stability, luciferase luminescence; 100% = proteasome inhibitor MG132 effect; reporter increase, % at 5 µM; P30291; AID 1321;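 active = activation above the mean of all tested compounds plus 3 SD, set per screening run, cut at about 8.8% in these data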;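 note: cells exposed to compound for 20 h before luminescence read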
# Furin inhibitor: inhibitors of human furin | purified furin, fluorogenic substrate cleavage | inhibition, % at 20 µM or 30 µM | 0.061% of 220,000 active | P09958; in the data active = inhibition above about 25%
# Target sequence (P09958 108-714 limits assumed): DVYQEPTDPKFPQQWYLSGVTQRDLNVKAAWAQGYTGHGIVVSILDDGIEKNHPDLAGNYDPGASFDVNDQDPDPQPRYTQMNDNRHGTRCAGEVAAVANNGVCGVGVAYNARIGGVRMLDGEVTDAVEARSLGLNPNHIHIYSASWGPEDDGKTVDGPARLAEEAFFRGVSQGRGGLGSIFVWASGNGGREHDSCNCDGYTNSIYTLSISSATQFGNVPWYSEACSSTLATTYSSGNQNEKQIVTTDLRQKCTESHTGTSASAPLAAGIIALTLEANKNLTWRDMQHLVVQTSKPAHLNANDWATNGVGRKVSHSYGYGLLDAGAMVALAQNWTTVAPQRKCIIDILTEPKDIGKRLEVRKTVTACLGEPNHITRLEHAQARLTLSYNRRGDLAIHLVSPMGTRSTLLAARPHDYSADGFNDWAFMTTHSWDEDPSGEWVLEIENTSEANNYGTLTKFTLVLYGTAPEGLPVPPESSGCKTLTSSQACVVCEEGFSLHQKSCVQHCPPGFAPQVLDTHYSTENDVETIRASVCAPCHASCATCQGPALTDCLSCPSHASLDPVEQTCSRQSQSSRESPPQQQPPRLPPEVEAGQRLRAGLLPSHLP
# HSV replic up: increases HSV replication in cells; HSV replication augmentation in cells, fold increase; maximum fold increase; AID 1956; 0.005% of 220,000 active; in the data active = maximum fold increase above about 1.5; tested in PC3 cells
# PGE2 EP2 inh: inhibitors of human EP2 prostaglandin E2 receptor | C6 glioma cells expressing human EP2, cAMP TR-FRET; cells stimulated with saturating PGE2 | 0.52% of 260,000 active | inhibition, % at 25 µM | AID 1422;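 active = percent inhibition above 40 after rounding to a whole number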;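 note: rat C6 glioma host cells with rolipram phosphodiesterase inhibitor present; the protocol text gives 20 µM as final concentration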
# p47phox inh: p47phox (human) inhibition. inhibition, % at 24.7 µM. p47phox/p22phox peptide binding, fluorescence polarization, 2 h. P14598. 0.53% of 220,000 active;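 active = inhibition above about 30%, limit read from the data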
# EP2 modulator: modulators of human EP2 prostaglandin E2 receptor | induction, % at 25 µM | 0.83% of 260,000 active | P43116 | AID 940 | EP2-expressing cells, cAMP HTRF FRET, PGE2 co-stimulation;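 active = compounds whose cAMP rise, as percent of the full-agonist control response, exceeds 60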;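 note: rat C6 glioma line stably carrying human EP2 under a CMV promoter; the protocol text gives 20 µM as final concentration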
# EP2 confirm: human EP2 receptor cAMP induction, negative in counter-screens; 47% of 1,300 active; calls only at 20 µM (by protocol); C6 glioma EP2 cells, cAMP HTRF induction; plus low (about EC15) PGE2 agonist; shares compounds with EP2 modulator;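 active = cAMP induction above 50% in the main assay while under 30% in all four parallel counter assays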;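 note: rat C6 glioma cells stably expressing human EP2 receptor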
# Hits are given with their value; n = inactive; u = inconclusive; x = not tested or not shown; + = active, no number. This is a sample that favours compounds with a hit; in the whole collection about 2.8% have one here.
SMILES,Wee1 degr inh,Furin inhibitor,HSV replic up,PGE2 EP2 inh,p47phox inh,EP2 modulator,EP2 confirm
CC(Sc1cnc2ccccc2n1)C(=O)O (centres undefined),n,n,n,n,n,68,n
Fc1cccc(Cl)c1CSc1nnc(CN2CCOCC2)n1-c1ccccc1,n,n,n,n,n,n,x
COc1ccc(NC(=O)c2ccco2)cc1NC(=O)c1ccccc1C,x,x,x,n,x,n,x
O=C1CCC(c2ccccc2)=NN1Cc1c(F)cccc1Cl,n,n,n,n,n,66,+
CC1(C)CC(=O)C=C(NCc2ccco2)C1,n,n,n,n,x,x,x
CCOC(=O)c1cnc2ccc(OCC)cc2c1N(C)Cc1ccccc1,n,n,n,n,n,89.9,+
CCCCOc1ccc(-c2c(C(=O)Nc3ccccc3)c(C)[nH]c(=S)c2C#N)cc1,n,n,n,n,n,72.8,n
Cc1cccc(C(=O)c2cnc3ccccc3c2-c2ccccc2)c1,n,n,n,n,n,90,+
CCOC(=O)COc1cc(Br)c(/C=N/Nc2ccccc2)cc1OC,n,n,x,x,n,68,n
Cc1cc(C)c2cc(CN(CCO)C(=S)NCC3CCCO3)c(=O)[nH]c2c1 (centres undefined),x,x,x,n,x,n,x
CC(=O)Oc1oc(-c2ccccc2)nc1C=Nc1ccc(N(C)C)cc1,n,n,n,n,n,n,x
Cc1cc(O)c(C=O)c2c1C(=O)Oc1c(COC(=O)/C=C/C(=O)O)c(O)c(C(=O)O)c(C)c1O2,x,x,x,n,x,62.9,+
O=C(CSc1nnc(-c2ccc(Cl)cc2)n1Cc1ccco1)c1cccs1,n,n,n,n,n,70,+
C=CCOc1cccc(C2C(C(=O)c3ccco3)=C(O)C(=O)N2c2nnc(C)s2)c1 (centres undefined),x,x,x,n,x,n,x
O=P(c1ccccc1)(c1ccccc1)c1nc(-c2ccccc2)oc1NCc1ccccc1,n,n,n,n,n,94.3,+
Cc1ccc(C(=O)O)cc1NC(=S)NC(=O)c1ccc(-c2ccccc2)cc1,n,n,n,n,n,74.1,+
COc1nc(N)nc2c1ncn2[C@@H]1C[C@H](O)[C@@H](CO)O1,x,x,x,n,x,n,x
c1ccc(CSc2ncnc3c2oc2ccccc23)cc1,n,n,n,n,x,x,x
O=C(Nc1nc(-c2cccs2)c(-c2ccccc2)s1)c1ccco1,n,n,n,n,n,73.2,+
COc1ccc(Oc2cccc(Cl)c2CNC(=O)c2ccccc2C(=O)O)cc1,n,n,n,n,n,n,x
Cc1cccc(/N=C/c2c(O)cc(C)oc2=O)n1,n,n,u,n,n,n,x
CCOc1cccc(CN2CCN(CCc3ccccc3)C(CCO)C2)c1O (centres undefined),n,n,n,n,n,n,x
O=C(c1ccco1)N(Cc1cccc([N+](=O)[O-])c1)c1ccc(Br)cc1,n,n,n,n,n,66.0,+
Cc1cccc(/N=C/c2c(O)ccc3oc4c(c23)CCCC4)n1,n,n,n,n,n,72.9,+
O=C(c1cccc(Cl)c1)N1CCNCC1,x,x,x,n,x,n,x
SMILES,Wee1 degr inh,Furin inhibitor,HSV replic up,PGE2 EP2 inh,p47phox inh,EP2 modulator,EP2 confirm
CCOC(=O)C1CCN(c2c(C(=O)c3ccccc3)cnc3ccc(Cl)cc23)CC1,n,n,n,n,n,81.3,+
Cc1ccc(N=Cc2nc(-c3ccc(C)cc3)oc2O)cc1,n,n,n,n,x,n,x
COc1ccc(C2=NN(C(=O)c3cccs3)C(O)(C(F)(F)F)C2)cc1 (centres undefined),n,n,n,n,n,97.8,+
COc1ccc(-c2cc(-c3cccs3)nc3sc(C#N)c(N)c23)cc1,n,n,n,n,n,n,x
CCc1ccc2nc(SCC(=O)NCC3CCCO3)c(C#N)cc2c1 (centres undefined),n,n,n,n,n,n,x
COc1ccc(NC(=O)C2CCCN2C(=O)OC(C)(C)C)cc1 (centres undefined),n,n,n,n,n,n,x
COc1ccc(-c2ccc(=O)n(CC3CCNCC3)n2)cc1OC,x,x,x,n,x,n,x
Cc1ccccc1N(C(=O)Cn1nnc2ccccc21)C(C(=O)NCC1CCCO1)c1ccncc1 (centres undefined),x,x,x,n,x,n,x
COc1ccccc1NC(=O)c1c(NCc2cccc(OC)c2OC)sc2c1CCC2,x,x,x,n,x,n,x
CCCCCCCCn1ccc(=N)cc1,n,n,n,n,n,n,x
CCc1ccc2nc(-c3cccc(C)c3)nc(SCC(=O)NCC3CCCO3)c2c1 (centres undefined),n,n,n,n,n,86,n
CC(C)OC(=O)c1c(NC(=O)c2cccs2)sc2c1CCCC2,n,n,n,n,n,n,+
COc1ccc(/C=C\c2[nH]c(=O)[nH]c(=O)c2[N+](=O)[O-])c2ccccc12,x,x,x,n,x,n,x
c1ccc(-c2nn3c(-c4ccccc4)nnc3s2)cc1,n,n,n,n,n,74,+
CC(NC(c1ccccc1)c1ccccc1)C(=O)N1CCCc2ccccc21 (centres undefined),n,n,n,n,n,66,n
S=c1[nH]nc(-c2ccccc2)n1/N=C/c1ccc(-c2ccccc2Cl)o1,n,n,n,n,n,78.5,+
COC(=O)c1c(NC(=O)c2ccco2)sc2c1CCC2,n,n,n,n,n,n,x
Cc1nn(CC(=O)NCCN(C(C)C)C(C)C)c(=O)c2cc3occc3n12,x,x,x,n,x,n,x
Cc1cc(Nc2ccc(Br)cc2)n2nc(C)nc2n1,n,n,n,n,n,87.7,n
CCn1c2c(c3cc(OCC(C)C)ccc31)CCCC2=O,n,n,n,n,n,74.5,+
Cc1ccc2c3c(cccc13)-c1ccccc1C2=O,n,n,n,n,n,79,+
c1ccc(-c2nn3c(C4CCCCC4)nnc3s2)cc1,n,n,n,n,n,73,+
C=CCn1c(SCc2ccccc2)nc2scc(-c3ccc(C)o3)c2c1=O,n,n,n,n,n,n,x
C=CCOc1c(Br)cc(/C=N/n2c(CC)n[nH]c2=S)cc1Br,n,n,n,n,n,75.0,+
Cc1cccc(C)c1NC(=O)CSc1nc(COc2ccccc2)nc2ccccc12,n,n,n,n,n,69,n
CC(=O)c1ccc(NC(=O)c2ccccc2Sc2ncnc3sc(C)c(C)c23)cc1,n,n,n,n,n,n,x
CCOC(=O)CNC(=O)CSc1nc2c(c(=O)n(C)c(=O)n2C)n1Cc1ccc(F)cc1,x,x,x,n,x,n,x
Cc1cccc2c1NC1(CCCC1)CC2C (centres undefined),n,n,n,n,n,n,x
Fc1cccc(CN(CCCn2ccnc2)Cc2ccnc3ccccc23)c1,x,x,x,n,x,n,x
O=C(COC(=O)c1ccc(S(=O)(=O)N2CCCC2)cc1)Nc1ccc(F)cc1F,n,n,n,n,n,87.2,n
